Test results from PubChem BioAssay.
Calls of active or inactive are those of the source.

Key:
[1] = test system: PRMT1 (protein arginine N-methyltransferase 1); assay: small molecules binding arginine methyltransferase PRMT1 – biochemical, small-molecule microarray, 635 nm fluorescence, primary screen (AID 1088); details: higher = more signal;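 note: binding of Prmt1 protein to compounds spotted on small-molecule microarray slides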
[2] = growth effects on S. cerevisiae YJM789 – YJM789 clinical isolate, OD600, 24 h, basal, primary screen (AID 1089); details: higher = more signal, called active from +8 up or from −8 down;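 note: growth of clinical yeast isolate S. cerevisiae YJM 789 seeded 1000 cells per well; test concentration not given here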
[3] = S. pombe growth modifiers, basal conditions – strain 972, OD600, 24 h, no modulator, primary screen (AID 1090);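 note: basal condition with compound alone and no growth modifier present; test concentration not given here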; details: S. pombe 972 growth, higher = more signal, called active from +8 up or from −8 down
[4] = budding yeast growth modifiers under rapamycin – strain BY4716, OD600, 96 h, primary screen (AID 1091); note: test concentration not given here; details: S. cerevisiae BY4716 + rapamycin, higher = more signal, called active from +8 up or from −8 down
[5] = target: Torsin-1A-interacting protein 2 (Homo sapiens) (UniProt Q8NFQ8); assay: small molecules binding lysate-expressed LULL1 – cell lysate, human LULL1 lysate, 635/667 nm fluorescence, primary screen (AID 1092); details: small-molecule microarray, hLULL1 lysate binding, 635 nm fluorescence; higher = more signal;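 note: probe is lysate of COS7 cells overexpressing human LULL1; score merges per-feature 667 nm fluorescence with signal-to-noise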
Sequence of Torsin-1A-interacting protein 2 (Homo sapiens) (Q8NFQ8 whole entry, looked up): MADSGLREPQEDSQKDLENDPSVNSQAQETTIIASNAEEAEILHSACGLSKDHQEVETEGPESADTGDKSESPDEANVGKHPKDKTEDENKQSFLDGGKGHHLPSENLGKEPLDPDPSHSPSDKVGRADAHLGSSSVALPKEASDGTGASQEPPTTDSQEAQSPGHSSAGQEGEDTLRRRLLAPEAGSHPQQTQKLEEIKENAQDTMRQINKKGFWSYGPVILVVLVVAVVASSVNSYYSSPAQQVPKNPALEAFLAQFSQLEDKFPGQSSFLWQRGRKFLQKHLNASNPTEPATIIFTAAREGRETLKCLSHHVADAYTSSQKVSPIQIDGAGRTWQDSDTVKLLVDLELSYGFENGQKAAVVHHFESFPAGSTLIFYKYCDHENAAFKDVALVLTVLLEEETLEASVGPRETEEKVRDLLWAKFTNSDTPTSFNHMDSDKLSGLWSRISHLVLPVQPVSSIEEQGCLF

[6] = optical density change of DRC41 E. coli – strain DRC41, OD650, 24 h, E. coli filamentation project, primary screen (AID 1093);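 note: MC1000 strain lacking acrAB efflux and sulA so SOS filamentation is blocked; test concentration not given here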; details: E. coli DRC41 growth, higher = more signal, called active from +8 up or from −8 down
[7] = probe aLefty2 binding to arrayed compounds – biochemical, biotinylated probe, 635/667 nm fluorescence, primary screen (AID 1094); details: small-molecule microarray, higher = more signal;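 note: score merges spot fluorescence near 667 nm with spot signal-to-noise ratio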
[8] = test system: Noggin (protein binding on small-molecule microarray); assay: small molecules binding Noggin protein – biochemical, 635/667 nm fluorescence, primary screen (AID 1095); details: 635 nm fluorescence, higher = more signal;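 note: score merges 667 nm feature fluorescence with signal to noise over triplicate slides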
[9] = target: Neurogenic locus notch homolog protein 3 (Homo sapiens) (UniProt Q9UM47); assay: small molecules binding NOTCH3 protein – biochemical, 635/667 nm fluorescence, primary screen (AID 1096); details: small-molecule microarray, 635 nm fluorescence, higher = more signal
Sequence of Neurogenic locus notch homolog protein 3 (Homo sapiens) (Q9UM47 whole entry, looked up): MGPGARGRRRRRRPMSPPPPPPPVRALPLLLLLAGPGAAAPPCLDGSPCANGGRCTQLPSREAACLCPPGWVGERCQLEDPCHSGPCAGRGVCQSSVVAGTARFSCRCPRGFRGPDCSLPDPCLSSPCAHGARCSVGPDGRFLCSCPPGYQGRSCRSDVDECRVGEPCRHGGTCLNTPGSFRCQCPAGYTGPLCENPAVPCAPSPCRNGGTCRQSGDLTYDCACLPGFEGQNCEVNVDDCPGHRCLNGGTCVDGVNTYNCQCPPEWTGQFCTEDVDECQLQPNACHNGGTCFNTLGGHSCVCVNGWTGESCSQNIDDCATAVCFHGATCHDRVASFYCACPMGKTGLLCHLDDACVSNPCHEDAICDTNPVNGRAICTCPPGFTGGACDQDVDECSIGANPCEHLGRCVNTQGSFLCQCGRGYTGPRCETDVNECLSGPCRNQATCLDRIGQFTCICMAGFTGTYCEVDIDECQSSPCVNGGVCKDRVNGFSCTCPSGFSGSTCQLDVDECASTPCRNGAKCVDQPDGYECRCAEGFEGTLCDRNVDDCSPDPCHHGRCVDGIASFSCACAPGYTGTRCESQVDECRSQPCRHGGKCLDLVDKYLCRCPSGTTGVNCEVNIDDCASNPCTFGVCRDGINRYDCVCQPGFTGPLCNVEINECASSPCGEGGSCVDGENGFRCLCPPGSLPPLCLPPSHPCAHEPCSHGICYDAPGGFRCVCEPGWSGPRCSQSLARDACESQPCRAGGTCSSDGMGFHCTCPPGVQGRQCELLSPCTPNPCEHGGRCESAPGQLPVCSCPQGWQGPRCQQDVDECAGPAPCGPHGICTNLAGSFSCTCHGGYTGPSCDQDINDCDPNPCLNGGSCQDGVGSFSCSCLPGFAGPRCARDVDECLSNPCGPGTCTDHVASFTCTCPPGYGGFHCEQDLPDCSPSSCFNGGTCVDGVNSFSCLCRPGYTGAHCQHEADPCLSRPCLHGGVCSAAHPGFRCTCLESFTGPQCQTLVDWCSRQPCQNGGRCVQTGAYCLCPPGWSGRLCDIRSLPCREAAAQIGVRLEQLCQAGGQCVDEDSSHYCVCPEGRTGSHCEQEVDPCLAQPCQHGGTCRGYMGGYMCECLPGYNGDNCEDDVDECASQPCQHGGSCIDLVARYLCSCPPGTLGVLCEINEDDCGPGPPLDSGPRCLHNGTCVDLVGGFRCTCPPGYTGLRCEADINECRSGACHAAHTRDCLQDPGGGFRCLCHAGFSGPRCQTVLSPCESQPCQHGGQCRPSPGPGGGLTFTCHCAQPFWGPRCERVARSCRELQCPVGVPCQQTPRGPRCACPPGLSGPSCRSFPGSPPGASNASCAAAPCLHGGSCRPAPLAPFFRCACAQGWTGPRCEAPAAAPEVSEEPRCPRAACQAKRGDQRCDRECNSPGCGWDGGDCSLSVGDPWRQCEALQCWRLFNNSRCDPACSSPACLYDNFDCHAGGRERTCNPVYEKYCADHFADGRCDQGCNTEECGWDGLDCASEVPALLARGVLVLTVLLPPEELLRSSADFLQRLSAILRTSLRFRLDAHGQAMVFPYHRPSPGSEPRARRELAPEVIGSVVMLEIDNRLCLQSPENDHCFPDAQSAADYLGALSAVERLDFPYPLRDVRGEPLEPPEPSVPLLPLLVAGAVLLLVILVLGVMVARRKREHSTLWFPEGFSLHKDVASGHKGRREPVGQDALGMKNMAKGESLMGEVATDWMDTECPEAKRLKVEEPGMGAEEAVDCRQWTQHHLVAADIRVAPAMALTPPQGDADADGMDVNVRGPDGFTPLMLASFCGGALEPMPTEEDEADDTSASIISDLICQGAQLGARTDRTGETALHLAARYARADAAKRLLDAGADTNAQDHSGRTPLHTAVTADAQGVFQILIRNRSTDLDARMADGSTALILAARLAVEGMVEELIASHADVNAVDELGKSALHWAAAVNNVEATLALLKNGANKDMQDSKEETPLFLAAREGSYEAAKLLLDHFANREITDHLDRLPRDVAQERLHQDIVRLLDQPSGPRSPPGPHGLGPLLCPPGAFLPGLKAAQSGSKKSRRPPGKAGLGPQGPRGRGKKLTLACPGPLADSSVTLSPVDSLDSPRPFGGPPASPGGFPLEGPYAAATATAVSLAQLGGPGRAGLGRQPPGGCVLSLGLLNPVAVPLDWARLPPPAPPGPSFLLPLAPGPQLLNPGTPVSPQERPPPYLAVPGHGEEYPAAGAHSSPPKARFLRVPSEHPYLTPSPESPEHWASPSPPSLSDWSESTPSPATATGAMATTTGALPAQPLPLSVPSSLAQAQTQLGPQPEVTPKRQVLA

[10] = probe aEGFR binding to arrayed compounds – biochemical, biotinylated probe, 635/667 nm fluorescence, primary screen (AID 1097); details: small-molecule microarray, higher = more signal;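 note: probe is a biotinylated anti-EGFR antibody binding compounds printed on slides; score combines fluorescence near 667 nm and signal to noise of each spot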
[11] = test system: Plasmodium falciparum Sir2 (PF13_0152, Sir2A); assay: Plasmodium falciparum Sir2A binding compounds – biochemical, small-molecule microarray, 635 nm fluorescence, primary screen (AID 1098); details: fluorescence 635 nm, higher = more signal;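 note: score merges spot fluorescence intensity with its signal-to-noise ratio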
[12] = probe aDKK1 binding to arrayed compounds – biochemical, biotinylated probe, 635/667 nm fluorescence, primary screen (AID 1099); details: small-molecule microarray, higher = more signal;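 note: score merges 667nm spot fluorescence with signal to noise across triplicate slides; reference of the scale not given here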
[13] = probe aCHRDL2 binding to arrayed compounds – biochemical, biotinylated probe, 635/667 nm fluorescence, primary screen (AID 1100); details: small-molecule microarray, higher = more signal
[14] = change in splice reporter luminescence, either direction, cell-based, HEK293, spliceosome inhibition project, primary screen (AID 1101); details: HEK293 splicing luciferase reporter, 24 h, higher = more signal, called active from +8 up or from −8 down;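 note: HEK293 cells carrying a splicing-competent luciferase reporter gene; test concentration not given here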
[15] = target: Fibroblast growth factor 10 (Homo sapiens) (UniProt O15520); assay: compounds binding fibroblast growth factor 10 – biochemical, small-molecule microarray, 635 nm fluorescence, primary screen (AID 1102); details: FGF10 binding, fluorescence 635 nm, higher = more signal
Sequence of Fibroblast growth factor 10 (Homo sapiens) (O15520 whole entry, looked up): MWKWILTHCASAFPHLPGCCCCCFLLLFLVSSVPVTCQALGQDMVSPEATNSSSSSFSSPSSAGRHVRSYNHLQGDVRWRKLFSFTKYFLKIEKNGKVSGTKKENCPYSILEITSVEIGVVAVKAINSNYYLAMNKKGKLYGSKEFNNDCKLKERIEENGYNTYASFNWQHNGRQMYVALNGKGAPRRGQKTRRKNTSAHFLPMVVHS

[16] = test system: glycogen synthase kinase-3 (GSK3A per assay name; protocol says GSK3B); assay: compounds binding glycogen synthase kinase-3 – biochemical, small-molecule microarray, 635 nm fluorescence, GSK3A, primary screen (AID 1103); details: fluorescence 635 nm, higher = more signal; note: the record names both GSK3A and GSK3B
[17] = target: Epidermal growth factor receptor (Homo sapiens) (UniProt P00533); assay: compounds binding epidermal growth factor receptor – biochemical, small-molecule microarray, 635 nm fluorescence, primary screen (AID 1104); details: EGFR binding, higher = more signal;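 note: score merges 667 nm emission intensity with spot signal to noise over triplicate slides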
Sequence of Epidermal growth factor receptor (Homo sapiens) (P00533 whole entry, looked up): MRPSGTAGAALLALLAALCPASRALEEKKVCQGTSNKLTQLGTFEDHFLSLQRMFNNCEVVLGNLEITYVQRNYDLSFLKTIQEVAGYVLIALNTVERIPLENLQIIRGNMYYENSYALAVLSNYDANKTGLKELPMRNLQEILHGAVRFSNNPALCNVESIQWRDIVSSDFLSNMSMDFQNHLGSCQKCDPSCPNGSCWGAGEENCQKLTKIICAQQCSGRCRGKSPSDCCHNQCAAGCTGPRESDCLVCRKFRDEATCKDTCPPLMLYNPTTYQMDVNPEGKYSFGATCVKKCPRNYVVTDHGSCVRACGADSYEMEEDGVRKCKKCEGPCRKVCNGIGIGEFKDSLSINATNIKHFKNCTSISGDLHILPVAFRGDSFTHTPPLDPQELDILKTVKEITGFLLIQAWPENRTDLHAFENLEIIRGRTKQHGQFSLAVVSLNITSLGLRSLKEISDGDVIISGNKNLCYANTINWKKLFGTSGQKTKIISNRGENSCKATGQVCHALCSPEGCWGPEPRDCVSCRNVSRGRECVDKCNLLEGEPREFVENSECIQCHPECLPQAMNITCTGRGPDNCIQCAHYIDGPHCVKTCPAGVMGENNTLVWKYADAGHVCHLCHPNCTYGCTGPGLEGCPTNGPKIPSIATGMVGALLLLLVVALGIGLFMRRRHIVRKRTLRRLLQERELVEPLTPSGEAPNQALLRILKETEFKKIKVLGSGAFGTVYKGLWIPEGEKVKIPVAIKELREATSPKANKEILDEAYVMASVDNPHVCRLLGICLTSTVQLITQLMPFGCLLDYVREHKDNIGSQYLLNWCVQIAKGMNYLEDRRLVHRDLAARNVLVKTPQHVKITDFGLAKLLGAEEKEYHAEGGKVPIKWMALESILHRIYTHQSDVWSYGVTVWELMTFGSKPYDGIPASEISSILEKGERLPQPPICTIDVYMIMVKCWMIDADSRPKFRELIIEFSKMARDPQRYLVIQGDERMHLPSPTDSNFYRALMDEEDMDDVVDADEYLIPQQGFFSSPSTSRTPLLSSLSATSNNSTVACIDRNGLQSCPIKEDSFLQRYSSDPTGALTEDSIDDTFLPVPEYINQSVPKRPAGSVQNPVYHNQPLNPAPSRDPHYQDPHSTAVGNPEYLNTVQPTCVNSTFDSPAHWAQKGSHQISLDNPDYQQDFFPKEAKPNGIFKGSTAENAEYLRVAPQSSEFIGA

[18] = target: Follistatin-related protein 3 (Homo sapiens) (UniProt O95633); assay: compounds binding follistatin-related protein 3 – biochemical, small-molecule microarray, 635 nm fluorescence, primary screen (AID 1105); details: FSTL3 binding, higher = more signal;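 note: score merges emission near 667 nm and signal to noise per printed spot across three slides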
Sequence of Follistatin-related protein 3 (Homo sapiens) (O95633 whole entry, looked up): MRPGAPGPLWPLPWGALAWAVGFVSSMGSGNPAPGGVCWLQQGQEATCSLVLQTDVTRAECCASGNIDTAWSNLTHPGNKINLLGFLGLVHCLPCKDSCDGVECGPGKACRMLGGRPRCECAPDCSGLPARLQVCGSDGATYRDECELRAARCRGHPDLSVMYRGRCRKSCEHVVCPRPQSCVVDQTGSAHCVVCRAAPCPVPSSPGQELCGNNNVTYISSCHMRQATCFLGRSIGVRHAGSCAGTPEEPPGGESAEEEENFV

[19] = target: Dickkopf-related protein 1 (Homo sapiens) (UniProt O94907); assay: small molecules binding DKK1 protein – biochemical, small-molecule microarray, 635 nm fluorescence scan, primary screen (AID 1106); details: higher = more signal;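 note: score merges emission near 667 nm with signal to noise over three replicate slides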
Sequence of Dickkopf-related protein 1 (Homo sapiens) (O94907 whole entry, looked up): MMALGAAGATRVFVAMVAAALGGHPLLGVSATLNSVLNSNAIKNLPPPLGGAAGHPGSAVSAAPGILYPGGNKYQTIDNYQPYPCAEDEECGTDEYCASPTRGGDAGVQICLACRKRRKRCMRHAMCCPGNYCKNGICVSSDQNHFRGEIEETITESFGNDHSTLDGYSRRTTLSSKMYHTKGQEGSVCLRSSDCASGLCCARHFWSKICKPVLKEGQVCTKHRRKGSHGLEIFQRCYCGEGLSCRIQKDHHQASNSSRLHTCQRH

[20] = test system: Inhibin beta A chain (activin A); assay: small molecules binding activin A – biochemical, small-molecule microarray, 635 nm fluorescence scan, primary screen (AID 1107); details: INHBA, higher = more signal;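 note: mouse activin A protein probed at 4.33 µg/mL on printed slides; score merges bound-protein fluorescence near 667 nm with spot signal-to-noise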

Structure (SMILES): CCCCC(=O)N(CCN1CCOCC1)[C@@H]1CC(C(=O)NCCO)=C[C@H](Oc2c(I)cc(CO)cc2OC)[C@H]1O
- composite z-score [1]: 0.729
- z-score [2]: 0.0164 (inactive)
- z-score [3]: -0.393 (inactive)
- z-score [4]: 0.0883 (inactive)
- composite z-score [5]: 0.322
- z-score [6]: 1.3 (inactive)
- composite z-score [7]: -0.301
- composite z-score [8]: 0.26
- composite z-score [9]: 0.232
- composite z-score [10]: -0.152
- composite z-score [11]: 0.787
- composite z-score [12]: -0.309
- composite z-score [13]: -0.764
- z-score [14]: 0.751 (inactive)
- composite z-score [15]: 0.318
- composite z-score [16]: 0.725
- composite z-score [17]: 0.349
- composite z-score [18]: 0.412
- composite z-score [19]: 0.817
- composite z-score [20]: 0.0845

Structure (SMILES): O=C1C[C@@](C(=O)NCC(F)(F)F)(c2ccc([N+](=O)[O-])cc2)[C@@H](c2ccc(CO)cc2)N1CC12CC3CC(CC(C3)C1)C2
- composite z-score [1]: 1.55
- z-score [2]: 0.263 (inactive)
- z-score [3]: -1.03 (inactive)
- z-score [4]: 1.77 (inactive)
- composite z-score [5]: 2.05
- z-score [6]: -0.49 (inactive)
- composite z-score [7]: 0.426
- composite z-score [8]: 1.26
- composite z-score [9]: 0.614
- composite z-score [10]: 0.751
- composite z-score [11]: 1.4
- composite z-score [12]: 1.09
- composite z-score [13]: 0.957
- z-score [14]: -2.11 (inactive)
- composite z-score [15]: 1.44
- composite z-score [16]: 1.07
- composite z-score [17]: 1.13
- composite z-score [18]: 1.03
- composite z-score [19]: 0.927
- composite z-score [20]: 0.469

Structure (SMILES): COc1ccc(C#Cc2ccc3c(c2)[C@]2(C(=O)N3)[C@H](C(=O)Nc3nc4ccccc4s3)[C@H]3C(=O)O[C@H](c4ccccc4)[C@H](c4ccccc4)N3[C@@H]2c2ccccc2OCCO)cc1
- composite z-score [1]: 1.36
- z-score [2]: 2.56 (inactive)
- z-score [3]: 1.53 (inactive)
- z-score [4]: 1.59 (inactive)
- composite z-score [5]: 3.08
- z-score [6]: 2.62 (inactive)
- composite z-score [7]: -0.0949
- composite z-score [8]: 0.486
- composite z-score [9]: 1.13
- composite z-score [10]: -0.106
- composite z-score [11]: 0.465
- composite z-score [12]: 0.243
- composite z-score [13]: -0.125
- z-score [14]: 0.17 (inactive)
- composite z-score [15]: 0.463
- composite z-score [16]: 0.933
- composite z-score [17]: 0.19
- composite z-score [18]: 0.821
- composite z-score [19]: 0.47
- composite z-score [20]: 0.648

Structure (SMILES): O=C(NCCN1CCOCC1)[C@@H]1c2ccccc2C(=O)N(Cc2ccccc2)[C@H]1c1ccc(CO)cc1
- composite z-score [1]: -0.845
- z-score [2]: -0.0009 (inactive)
- z-score [3]: 0.253 (inactive)
- z-score [4]: -0.412 (inactive)
- composite z-score [5]: 0.0893
- z-score [6]: 0.311 (inactive)
- composite z-score [7]: -0.129
- composite z-score [8]: 0.278
- composite z-score [9]: -0.036
- composite z-score [10]: -0.204
- composite z-score [11]: 0.84
- composite z-score [12]: -0.117
- composite z-score [13]: 0.82
- z-score [14]: -0.316 (inactive)
- composite z-score [15]: -0.765
- composite z-score [16]: -1.13
- composite z-score [17]: -1.81
- composite z-score [18]: -0.481
- composite z-score [19]: -0.667
- composite z-score [20]: 0.269

Structure (SMILES): COc1ccc([Si](C)(C)[C@@H]2[C@@H](CCn3cc([C@H](O)c4ccccc4)nn3)O[C@]3(C(=O)N(Cc4cccc(N5C(=O)c6cccc7cccc5c67)c4)c4ccccc43)[C@H]2C)cc1
- composite z-score [1]: 0.645
- z-score [2]: 0.738 (inactive)
- z-score [3]: 1.21 (inactive)
- z-score [4]: 2.54 (inactive)
- composite z-score [5]: 0.98
- z-score [6]: -0.143 (inactive)
- composite z-score [7]: -0.139
- composite z-score [8]: -0.319
- composite z-score [9]: -0.048
- composite z-score [10]: -0.182
- composite z-score [11]: -0.225
- composite z-score [12]: -0.0463
- composite z-score [13]: 0.575
- z-score [14]: 1.41 (inactive)
- composite z-score [15]: -0.365
- composite z-score [16]: -0.83
- composite z-score [17]: -1.32
- composite z-score [18]: -0.607
- composite z-score [19]: -1.02
- composite z-score [20]: -0.317

Structure (SMILES): O=C1C2C=CC(C(O)c3cc(C(F)(F)F)cc(C(F)(F)F)c3)N(Nc3ccccc3F)C2C(=O)N1c1ccccc1 (stereo not given)
- composite z-score [1]: 1.11
- z-score [2]: 0.503 (inactive)
- z-score [3]: 0.854 (inactive)
- z-score [4]: 6.9 (inactive)
- composite z-score [5]: 3.19
- z-score [6]: -1.99 (inactive)
- composite z-score [7]: 0.0655
- composite z-score [8]: -0.989
- composite z-score [9]: 1.07
- composite z-score [10]: 0.0061
- composite z-score [11]: 0.99
- composite z-score [12]: 1.09
- composite z-score [13]: 1.03
- z-score [14]: 0.537 (inactive)
- composite z-score [15]: 0.223
- composite z-score [16]: 0.708
- composite z-score [17]: -0.855
- composite z-score [18]: -0.19
- composite z-score [19]: -0.795
- composite z-score [20]: 0.37

Structure (SMILES): [N-]=[N+]=NCc1ccccc1[C@@H]1OC(c2ccc(OCCCO)cc2)=N[C@]1(Cc1ccccc1N=[N+]=[N-])C(=O)N1CCCCC1
- composite z-score [1]: 1.38
- z-score [2]: -0.0524 (inactive)
- z-score [3]: -1.17 (inactive)
- z-score [4]: 2.24 (inactive)
- composite z-score [5]: 3.18
- z-score [6]: 0.379 (inactive)
- composite z-score [7]: 0.0216
- composite z-score [8]: 0.345
- composite z-score [9]: 0.921
- composite z-score [10]: 0.706
- composite z-score [11]: 0.785
- composite z-score [12]: 0.561
- composite z-score [13]: 0.321
- z-score [14]: 0.327 (inactive)
- composite z-score [15]: 0.548
- composite z-score [16]: 0.363
- composite z-score [17]: 0.435
- composite z-score [18]: 0.491
- composite z-score [19]: -0.221
- composite z-score [20]: 1.29

Structure (SMILES): COCCOC(=O)N1C(=O)[C@@]2(c3cc(C#CCCO)ccc31)[C@H](C(N)=O)[C@H]1C(=O)O[C@H](c3ccccc3)[C@H](c3ccccc3)N1[C@@H]2c1ccc(OCCO)cc1
- composite z-score [1]: 1.54
- z-score [2]: 1.94 (inactive)
- z-score [3]: 0.63 (inactive)
- z-score [4]: 2.82 (inactive)
- composite z-score [5]: 3.02
- z-score [6]: -0.187 (inactive)
- composite z-score [7]: -0.161
- composite z-score [8]: 0.632
- composite z-score [9]: 0.992
- composite z-score [10]: 0.0754
- composite z-score [11]: 1.44
- composite z-score [12]: 0.209
- composite z-score [13]: 0.415
- z-score [14]: 0.475 (inactive)
- composite z-score [15]: 1.25
- composite z-score [16]: 1.23
- composite z-score [17]: 0.808
- composite z-score [18]: 1.14
- composite z-score [19]: 0.616
- composite z-score [20]: 0.914

Structure (SMILES): COc1ccc([Si](C)(C)[C@@H]2[C@@H](CC(=O)N3Cc4ccccc4C[C@H]3CO)O[C@]3(C(=O)N(Cc4ccc(N5CCC5=O)cc4)c4ccccc43)[C@H]2C)cc1
- composite z-score [1]: 1.55
- z-score [2]: 0.68 (inactive)
- z-score [3]: 1.02 (inactive)
- z-score [4]: 3.23 (inactive)
- composite z-score [5]: 2.77
- z-score [6]: 0.409 (inactive)
- composite z-score [7]: -0.0945
- composite z-score [8]: 1.32
- composite z-score [9]: 1.14
- composite z-score [10]: -0.0954
- composite z-score [11]: 1.16
- composite z-score [12]: -0.259
- composite z-score [13]: -0.1
- z-score [14]: -1.12 (inactive)
- composite z-score [15]: 0.46
- composite z-score [16]: 0.852
- composite z-score [17]: 0.744
- composite z-score [18]: 1.06
- composite z-score [19]: 0.644
- composite z-score [20]: 0.331
